Results on 40 compounds are retold here after PubChem BioAssay (Tox21).

Records with an inconclusive call do not appear. A call without a number means that no potency is given here. Values without a mark were called inactive. Activity calls are given as the source filed them. The call rests on the fitted dose curve; in most records, active means well fitted inhibition curve with a large enough effect in the signal ratio in the repeat runs (not every such curve was filed as active); inconclusive means weak or mixed curves, or effect the other way; inactive means flat fitted curve, though single readings scatter; the % refers to the signal ratio.

This assay can be described thus: cAMP Responsive Elements (CRE) small molecule antagonists, cell-based qHTS assay (AID 1963591). As to conditions: CRE-bla HEK293T, beta-lactamase FRET ratio; series mostly up to 92.4 µM. From the text:
U.S. Tox21 Program National Center for Advancing Translational Sciences [NCATS] Division of Preclinical Innovation [DPI] U.S. Environmental Protection Agency [EPA] National Institutes of Environmental Health Sciences [NIEHS] National Toxicology Program [NTP] U.S. Food and Drug Administration [FDA] Tox21 Assay Overview: CREB (cyclic-AMP Responsive Element Binding Protein) is a cellular transcription factor. It binds to certain DNA sequences called cAMP Responsive Elements (CRE) and regulates the transcription of the genes. […] This cell line can be used to find agonists/antagonists of the cyclic AMP signaling pathway. The activation of the report gene under culture conditions can be detected by fluorescence intensity. This cell line has been used to screen the Tox21 10K compound library to […].
Tox21 Assay Protocol Summary: CRE-bla Hek 293T cells were suspended in assay medium (DMEM containing 10% dialyzed FBS, 0.1 mM NEAA, 1 mM sodium pyruvate and 25 mM HEPES) and dispensed at 2,000 cells/4 uL /well into 1536-well black wall/clear bottom plates using a Multidrop Combi (ThermoFisher Scientific, Waltham, MA) dispenser. After the assay plates were incubated at 37 C/5% CO2 for 18 hrs, 23 nL of compounds dissolved in DMSO, positive controls or DMSO only was transferred to the assay plate by a pintool workstation (Kalypsys, San Diego, CA), followed by addition of 1 […] uL of 1.25uM NKH477 (0.25 uM as final concentration) in assay medium using a Flying Reagent Dispenser (Aurora Discovery, San Diego, CA). The plates were incubated at 37 C and 5% CO2 for 3 hrs. Then 1 uL of LiveBLAzer B/G FRET substrate (Invitrogen, Carlsbad, CA) was added to each well using Bioraptr Flying Reagent Dispenser (FRD, Aurora Discovery, San Diego, CA). The plates were incubated at room temperature for 2 h.
With `O=C(O)c1ccc([N+](=O)[O-])cc1`, the Potency entry is “inactive”.

For `CCCCCCN`, the Potency result was “inactive”.

For the compound `c1ccc2c(c1)CCC2`, the Potency result is “inactive”.

Consider `CCCC(C)C(O)CC` (stereo not given), for which the Potency entry was “inactive”.

`C1CCC(SSC2CCCCC2)CC1`: the Potency result is “inactive”.

Regarding `Cc1ccc(C)cc1`, the Potency entry was “inactive”.

As to `COC(c1ccccc1)(c1ccccc1)[C@H](Oc1nc(C)cc(C)n1)C(=O)O`, the Potency result is “inactive”.

Turning to `O=C1NC2NC(=O)NC2N1` (stereo not given), the Potency entry is “inactive”.

For the compound `CC(C)N=C=NC(C)C`, the Potency entry is “inactive”.

In the case of `CC1=CC[C@H](CC=O)C1(C)C`, the Potency entry was “inactive”.

On to `Cc1ccc2n[nH]nc2c1`, for which the Potency entry is “inactive”.

On to `CCCOCCOCCO`, for which the Potency entry is “inactive”.

Regarding `CC(C)C(=O)O`, the Potency result was “inactive”.

With `CC(=O)[O][Al][O]C(C)=O`, the Potency result was “inactive”.

On to `COc1ccc(NC(C)=O)cc1`, for which the Potency entry was “inactive”.

`CSc1nnc(C(C)(C)C)c(=O)[nH]1`: the Potency entry was “inactive”.

In the case of `C=CC(C)(O)CCC=C(C)C` (stereo not given), the Potency entry was “inactive”.

In the case of `CC(C#N)(CCC(=O)O)N=NC(C)(C#N)CCC(=O)O` (stereo not given), the Potency result was “inactive”.

With `OCc1c2ccccc2cc2ccccc12`, the Potency result is “inactive”.

As for `CC(C)=CCC[C@H](C)CC=O`, the Potency result was “inactive”.

Take `OCC1(CO)COCOC1`: the Potency result was “inactive”.

Turning to `[Cl][In]([Cl])[Cl]`, the Potency result is “inactive”.

Turning to `O=C1NCCN1CCO`, the Potency entry is “inactive”.

As to `CCCc1ccc(N)cc1`, the Potency entry is “inactive”.

`O=C(O)CNc1ccccc1`: the Potency entry was “inactive”.

`COc1cc(C(=O)N2CCOCC2)cc(OC)c1OC`: the Potency result is “inactive”.

For `CN(C)c1cc(NC(=O)CNC(C)(C)C)c(O)c2c1C[C@H]1C[C@H]3[C@H](N(C)C)C(=O)C(C(N)=O)=C(O)[C@@]3(O)C(=O)C1=C2O`, the Potency entry was “inactive”.

`CN1C(CCl)Nc2cc(Cl)c(S(N)(=O)=O)cc2S1(=O)=O` (stereo not given): the Potency entry was “inactive”.

As to `CCc1ccc(C)nc1`, the Potency result was “inactive”.

`O=C(O)c1cccc(C(F)(F)F)c1`: the Potency result was “inactive”.

Consider `COc1ccc2nc(N)sc2c1`, for which the Potency result is “inactive”.

For the compound `C1COC1`, the Potency entry is “inactive”.

As for `NC[C@H]1O[C@H](O[C@H]2[C@H](O)[C@@H](O[C@H]3O[C@H](CO)[C@@H](O)[C@H](N)[C@H]3O)[C@H](N)C[C@@H]2N)[C@H](N)[C@@H](O)[C@@H]1O`, the activity change, negative = inhibition was 0.145% [at 18.9 µM].

As to `CCC(=O)OC(C)(C)C1CC=C(C)CC1` (stereo not given), the Potency entry is “inactive”.

As to `CCCC/C=C\CCCCCCCCCC=O`, the Potency result is “inactive”.

In the case of `N#CCc1cccc(C(F)(F)F)c1`, the Potency result is “inactive”.

As to `CN1CCOCC1`, the Potency result was “inactive”.

As for `CCCCCCCCCCC`, the Potency entry is “inactive”.

For the compound `CCCOCCO`, the Potency result was “inactive”.

Regarding `C=CC(=O)CC`, the Potency result is “inactive”.
